From PubChem BioAssay AID493194 (Broad Institute, 2011)
Measured potencies and affinities stand elsewhere. Results filed as inconclusive are left out.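 Rule for the calls: active = a valid curve of falling signal whose half-effect concentration is at most ten times the top tested dose; inconclusive = flat curve at 30 to 70% inhibition, or poor fit; inactive = signal rise, flat within 30%, or potency beyond limit.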

molecular target: Scavenger receptor class B member 1 (Mus musculus) (UniProt Q61009); experiment: mouse SR-BI DiI-HDL uptake blockers – ldlA[mSR-BI] cells, fluorescence, cherry pick, dose response (AID 493194); details: CHO ldlA[mSR-BI] DiI-HDL uptake fluorescence, 3 h; series mostly up to 35 µM; activity change, negative = inhibition: at the top concentration;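 note: CHO cells lacking LDL receptor and overexpressing mouse SR-BI; cellular uptake of fluorescently labeled HDL measured as cell fluorescence; 0% = median of neutral control wells and -100% = median of positive control wells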
Sequence (Q61009 whole entry, looked up): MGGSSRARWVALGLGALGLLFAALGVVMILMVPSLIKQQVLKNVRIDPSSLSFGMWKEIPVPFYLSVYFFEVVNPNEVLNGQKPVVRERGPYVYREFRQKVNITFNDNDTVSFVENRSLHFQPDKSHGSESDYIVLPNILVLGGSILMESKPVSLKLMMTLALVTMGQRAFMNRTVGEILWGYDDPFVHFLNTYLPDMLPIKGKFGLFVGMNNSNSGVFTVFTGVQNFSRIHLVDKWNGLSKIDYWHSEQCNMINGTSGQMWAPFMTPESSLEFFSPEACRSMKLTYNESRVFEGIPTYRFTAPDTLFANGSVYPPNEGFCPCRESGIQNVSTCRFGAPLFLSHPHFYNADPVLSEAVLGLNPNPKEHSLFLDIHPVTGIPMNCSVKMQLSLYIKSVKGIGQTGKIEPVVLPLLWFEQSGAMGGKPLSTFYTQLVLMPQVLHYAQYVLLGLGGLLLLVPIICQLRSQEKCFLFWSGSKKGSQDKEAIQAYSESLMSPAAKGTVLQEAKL

Activity change, negative = inhibition, inactive:
Cc1sc(NC(=O)Cc2ccc3c(c2)OCO3)nc1-c1ccc2c(c1)CCN2C(=O)c1cccc(F)c1 -23.7%
CCOC(=O)N1CCC(NC(=O)c2ccc3c(c2)N(Cc2ccc(F)cc2)CCS3)CC1 -50.5%
Cc1c(Nc2nc3ccccc3nc2N2CCN(c3ccccc3)CC2)c(=O)n(-c2ccccc2)n1C -22%
O=C(Nc1ccccc1)C1=C(O)CC(c2ccoc2)CC1=Nc1ccccc1 (stereo not drawn) -26.7%
Cc1ccc(C(C(=O)NC(C)(C)C)N(Cc2cccs2)C(=O)c2ccc3c(c2)OCCO3)cc1 (stereo not drawn) 9.72%
CCn1c(C)c(C)c2cc(C(=O)Nc3cccc(Cl)c3)ccc21 -55.2%
O=C(OCCNc1ncc(C(F)(F)F)cc1Cl)c1ccc(S(=O)(=O)N2CCOCC2)cc1 6.42%
COc1ccc2c(c1)CC(C1(O)C(=O)N(C)c3ccccc31)C2=O (stereo not drawn) 75.3%
CCOc1cc2c3c(c1)C1(C(=O)N3C(C)(C)CC2C)C(C#N)=C(N)N2C(=C1C#N)Nc1ccccc12 (stereo not drawn) 4.74%
CCOC(=O)Nc1ccc2c(c1)N(C(=O)C(C)N1CCCC1)c1ccccc1CC2 (stereo not drawn) 25.8%
C[C@@H]1COC(=O)[C@H](NC(=O)OCC2c3ccccc3-c3ccccc32)C/C=C\C[C@@H](CC(=O)N[C@H](CO)Cc2ccccc2)C(=O)N1 -0.07%
Cc1cc(C)nc(N2CCC(C(=O)N3CCN(c4cc(Cl)ccc4C)CC3)CC2)n1 -16.4%
CCCCNc1c(-c2ccc(-c3ccc(C(C)=O)cc3)c(OC)c2)nc2cnccn12 -6.71%
O=C(NCc1ccccc1Cl)C1CCN(C(=O)c2sccc2-n2cccc2)CC1 -19.4%
COc1cc([N+](=O)[O-])ccc1NC(=O)NCC1CCN(Cc2ccc(Cl)cc2)CC1 -13%
CCOCCOC(=O)c1[nH]c2c(c1C)C(=O)CC(c1cccs1)C2 (stereo not drawn) -16.7%
NC(=O)c1cc(-c2ccccc2)sc1NC(=O)CN1CCCCC1 24.3%
Cc1sc(NC(=O)c2cccc([N+](=O)[O-])c2)c(C(N)=O)c1-c1ccc(C(C)(C)C)cc1 -34.7%
N#Cc1ccccc1S(=O)(=O)N1CCN(C(=O)C2CC(=O)N(c3ccc4c(c3)OCCO4)C2)CC1 (stereo not drawn) -4.49%
Cc1cccc(NC(=O)c2cc(-c3cc(C)cc(C)c3O)n[nH]2)c1 -31.4%
Cc1cc(=O)oc2cc(OCC(=O)N3CCN(C(=O)C4COc5ccccc5O4)CC3)c(Cl)cc12 (stereo not drawn) -16.1%
Cc1cc(NC(=O)Nc2ccccc2)n(-c2ccccc2)n1 -39.2%
COc1ccc(C2c3sc(=O)[nH]c3SC3C4CCC(C4)C23)cc1OC (stereo not drawn) -8.15%
CC(=O)Nc1ccc(S(=O)(=O)N2CCC(C(=O)NCCC(=O)NCc3ccccc3)CC2)cc1 49%
CC(C)(C)C(=O)Nc1sc2c(c1-c1nc3ccccc3[nH]1)CCCC2 -43.5%
Cc1nc2c(cnn2-c2ccccc2Cl)c(=O)n1-c1ccc(N2CCC(C)CC2)cc1 -33.4%
Cc1ccccc1C(=O)N1CCc2cc(-c3nc(NC(=O)Cc4ccc5c(c4)OCO5)sc3C)ccc21 2.62%
CCc1cc2c(=O)c(-c3ccc4c(c3)OCCO4)coc2cc1OS(C)(=O)=O -7.65%
COc1cc2c(cc1OC)-c1cc(OCc3ccccc3Cl)nc(=O)n1CC2 3.79%
COc1ccc(N2CCN(C(=O)Cc3csc(NC(=O)Nc4ccccc4OC)n3)CC2)cc1 -3.2%
Cc1ccsc1-c1nc(-c2ccccc2)c(-c2ccccc2)[nH]1 -8.96%
Oc1ccc(/C=C/c2nc(-c3ccccc3O)n(-c3ccccc3)n2)cc1 1.35%
COc1ccccc1CNC(=O)C1CCC(CNC(=O)[C@@H]2Cc3ccccc3CN2)CC1 (stereo partly drawn) -25.2%
Cc1ccc(-c2nnc(N3CCC(C)CC3)c3ccccc23)cc1C -45.3%
CC(=O)Nc1cc(NC(C)=O)cc(C(=O)OCC(=O)N(c2ccccc2)C2CCS(=O)(=O)C2)c1 (stereo not drawn) 29%
O=C1C2C3C=CC(C3)C2C(=O)N1c1cccc(N2C(=O)C3C4C=CC(C4)C3C2=O)n1 (stereo not drawn) 100%
CC(C)OC(=O)c1cccc(C(=O)Nc2cccc(NC(=O)c3cccc(C(=O)OC(C)C)n3)n2)n1 4.41%
CCNC(=O)c1c(NC(=O)c2cc(-c3cc(C)cc(C)c3O)n[nH]2)sc2c1CCCC2 -29.5%
